The source made the active and inactive calls. Cut-off read from the data, not from the text of the source, unless noted: active = inhibition above about 28%; inactive = the rest.
Assays:
[1] = StAR promoter reporter inhibitors, counter-screen for LRH-1 inverse agonist project, cell-based, luminescence, high throughput (AID 651611); conditions: StAR promoter luciferase reporter counterscreen, at 3.6 µM, stronger effect = higher value
[2] = molecular target: Nuclear receptor subfamily 5 group A member 2 (Homo sapiens) (UniProt O00482); experiment: LRH-1 (NR5A2) inverse agonists, retest, confirmation, cell-based, luminescence (AID 651613; in the data active = inhibition above about 42%;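 note: HEK293T cells co-transfected with LRH-1 and StAR promoter luciferase reporter; 0% = vehicle wells and 100% = parental cells lacking receptor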); conditions: cell-based LRH-1 luciferase reporter, inverse agonism; at 3.6 µM; stronger effect = higher value
Chain of Nuclear receptor subfamily 5 group A member 2 (Homo sapiens) (O00482 whole entry, looked up): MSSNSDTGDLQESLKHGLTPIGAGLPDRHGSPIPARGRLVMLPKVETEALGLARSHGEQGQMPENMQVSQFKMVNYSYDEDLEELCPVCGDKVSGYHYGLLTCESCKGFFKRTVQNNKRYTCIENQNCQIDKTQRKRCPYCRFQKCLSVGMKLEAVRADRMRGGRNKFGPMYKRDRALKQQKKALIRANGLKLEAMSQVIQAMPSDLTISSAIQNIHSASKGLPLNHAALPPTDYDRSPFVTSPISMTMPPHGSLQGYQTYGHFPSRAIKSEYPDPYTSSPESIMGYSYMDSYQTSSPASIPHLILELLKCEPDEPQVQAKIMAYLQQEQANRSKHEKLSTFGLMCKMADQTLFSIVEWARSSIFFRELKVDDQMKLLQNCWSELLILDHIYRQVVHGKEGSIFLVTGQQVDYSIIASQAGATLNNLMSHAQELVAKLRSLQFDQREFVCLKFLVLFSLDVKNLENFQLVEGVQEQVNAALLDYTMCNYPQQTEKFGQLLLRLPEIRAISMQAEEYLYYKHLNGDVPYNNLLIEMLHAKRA

[3] = molecular target: Steroidogenic factor 1 (Homo sapiens) (UniProt Q13285); experiment: SF1 (NR5A1) inverse agonists, counter-screen for LRH-1 inverse agonist project, cell-based, luminescence, high throughput (AID 651614; in the data active = inhibition above about 44%;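 note: cells cotransfected with StAR promoter reporter and SF1 expression vector; 0% = vehicle on cells with receptor and 100% = vehicle on cells lacking receptor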); conditions: cell-based SF1 luciferase reporter, at 3.6 µM, stronger effect = higher value
Chain of Steroidogenic factor 1 (Homo sapiens) (Q13285 whole entry, looked up, the tested form may be a part): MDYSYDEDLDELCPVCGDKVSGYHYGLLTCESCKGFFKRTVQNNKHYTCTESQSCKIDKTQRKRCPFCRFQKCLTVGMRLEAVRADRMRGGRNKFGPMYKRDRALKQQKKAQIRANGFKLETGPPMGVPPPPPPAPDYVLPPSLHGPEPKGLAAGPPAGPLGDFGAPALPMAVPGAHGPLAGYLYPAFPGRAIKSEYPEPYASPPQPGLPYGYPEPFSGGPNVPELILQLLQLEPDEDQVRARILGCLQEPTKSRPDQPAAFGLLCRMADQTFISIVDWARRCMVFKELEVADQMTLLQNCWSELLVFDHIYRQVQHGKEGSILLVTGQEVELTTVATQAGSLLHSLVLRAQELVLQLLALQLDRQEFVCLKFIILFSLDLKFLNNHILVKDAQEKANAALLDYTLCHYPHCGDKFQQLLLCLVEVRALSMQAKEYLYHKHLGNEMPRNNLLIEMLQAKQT

[4] = VP16 transactivation reporter inhibitors, counter-screen for LRH-1 inverse agonist project, cell-based, luminescence, high throughput (AID 651615; in the data active = inhibition above about 33%); conditions: Gal4-VP16 luciferase reporter cells, at 3.6 µM, stronger effect = higher value

| SMILES | inhibition [1] | inhibition [2] | inhibition [3] | inhibition [4] |
| --- | --- | --- | --- | --- |
| C=CCn1c(SCC(=O)Nc2ccccc2C)nc(O)cc1=O | 9.34% (inactive) | 57.8% (active) | 52.2% (active) | -13.2% (inactive) |
| COc1ccc(C(NC(=O)C(C)C)c2ccc3cccnc3c2O)cc1 (stereo not drawn) | 84.5% (active) | 103% (active) | 91.8% (active) | 87.7% (active) |
| Cc1c(Cl)cccc1NC(=O)CSc1nnc(C)n1CC1CCCO1 (stereo not drawn) | -4.11% (inactive) | 38.1% (inactive) | 14.9% (inactive) | -6.95% (inactive) |
| Cc1ccccc1Nc1nc(-c2cccnc2)nc2ccccc12 | 2.04% (inactive) | 41.5% (active) | 33.2% (inactive) | -10.5% (inactive) |
| O=C(CSc1nc2ccccc2c(=O)n1-c1ccc(Cl)c(Cl)c1)Nc1ccc2c(c1)CCC2 | -1.82% (inactive) | 49.9% (active) | 37.8% (inactive) | -40.9% (inactive) |
| CCN(CC)S(=O)(=O)c1cc(NC(=O)CCCOc2ccc(C(C)=O)cc2)ccc1C | 2.6% (inactive) | 42.6% (active) | 19.8% (inactive) | 21.1% (inactive) |
| C[C@H](CO)N1C[C@H](C)[C@H](CN(C)Cc2ccncc2)Oc2cc(-c3ccccc3F)ccc2S1(=O)=O | 12.8% (inactive) | 64.6% (active) | 64.6% (active) | 11.1% (inactive) |
| CC(=O)c1ccsc1-c1c(C)cc2oc(=O)cc(-c3ccccc3)c2c1C | 8.02% (inactive) | 64.7% (active) | 54.4% (active) | -0.37% (inactive) |
| O=C(COc1ccc2c3c(c(=O)oc2c1)CCCC3)NCCCN1CCOCC1 | 14.4% (inactive) | 44.6% (active) | 45% (active) | -6.23% (inactive) |
| CC(=O)Nc1ccc(NC(=O)CSc2nnc(NC(=O)C3CC3)s2)cc1 | 1.23% (inactive) | 49.6% (active) | 48.2% (active) | -1.05% (inactive) |
| CCOC(=O)N1CCc2cc(OC)c(OC)c3c2c1cc1cc(OC)c(OC)cc13 | 60.1% (active) | 70.3% (active) | 67.3% (active) | -28.7% (inactive) |
| c1ccc(-c2nc(NCC3CCCO3)c3oc4ccccc4c3n2)cc1 (stereo not drawn) | -0.47% (inactive) | 38.2% (inactive) | 39.8% (inactive) | -17.1% (inactive) |
| O=C(CN1CCN(c2ncccn2)CC1)N1CCCc2c1c(=O)oc1ccc(O)cc21 | 13% (inactive) | 62.6% (active) | 53.6% (active) | -33.2% (inactive) |
| COC(=O)c1ccc(NC(=O)CSc2nncn2-c2cccnc2)cc1 | -6.12% (inactive) | 44.6% (active) | 34.3% (inactive) | 0.63% (inactive) |
| O=C(N/N=C/c1ccc([N+](=O)[O-])o1)c1ccccc1-n1cccc1 | 32.3% (active) | 71.6% (active) | 63.4% (active) | 0.97% (inactive) |
| COC(=O)c1ccc(NC(=O)CN2CCN(c3ccc(Cl)cc3)CC2)cc1 | -0.66% (inactive) | 52.3% (active) | 45.8% (active) | 2.51% (inactive) |
| Cc1cccc2cc(C#N)c(SCC(=O)N3CC(=O)Nc4ccccc43)nc12 | 53.7% (active) | 23.3% (inactive) | 38.1% (inactive) | 38.5% (active) |
| CCn1c(=S)sc2c(=O)n(CC(=O)Nc3ccc(OC)c(Cl)c3)c(C)nc21 | 6% (inactive) | 33.4% (inactive) | 24.9% (inactive) | 4.75% (inactive) |
| COc1cc(C(=O)Nc2sc3c(c2C#N)CCN(C(C)=O)C3)cc(OC)c1OC | 23.3% (inactive) | 66.3% (active) | 62.2% (active) | -16.2% (inactive) |
| Cc1ccc(OCc2nnc(SCC(=O)Nc3ccc4c(c3)OCCO4)n2Cc2ccco2)cc1 | 6.71% (inactive) | 45.5% (active) | 41.2% (inactive) | 1.35% (inactive) |
| Cc1cc(C)n(-c2nc(Nc3ccccc3C(F)(F)F)nc(-n3nc(C)cc3C)n2)n1 | 20.8% (inactive) | 21.6% (inactive) | 24.5% (inactive) | -0.49% (inactive) |
| C/C(=N\NC(N)=S)c1ccc(Cl)s1 | 16.8% (inactive) | 55.8% (active) | 35.5% (inactive) | 21.2% (inactive) |
| CCOc1ccc(CCNC(=O)CN2C(=O)NC3(CCc4ccccc43)C2=O)cc1OCC (stereo not drawn) | 13.9% (inactive) | 49.8% (active) | 45.7% (active) | -14% (inactive) |
| COc1ccc(CCn2c(C)cc(C(=O)COC(=O)c3ccc(O)cc3O)c2C)cc1 | 5.91% (inactive) | 41.5% (active) | 28.4% (inactive) | -15% (inactive) |
| O=c1cc(C2CCCCC2)[nH]c(=O)[nH]1 | 10.2% (inactive) | 48.1% (active) | 48% (active) | 2.19% (inactive) |
| COc1ccc(Oc2ccccc2/C=N/O)cc1 | 2.42% (inactive) | 57% (active) | 58.1% (active) | 42.5% (active) |

| SMILES | inhibition [1] | inhibition [2] | inhibition [3] | inhibition [4] |
| --- | --- | --- | --- | --- |
| CCOc1ccc(CCNC(=O)COC(=O)c2cccc(S(=O)(=O)N3CCCC3)c2)cc1OCC | -4.16% (inactive) | 58.6% (active) | 54.1% (active) | 9.86% (inactive) |
| C#Cc1cccc(Nc2nc(NC(C)C)nc3ccsc23)c1 | 17.7% (inactive) | 63.6% (active) | 60.9% (active) | 20.3% (inactive) |
| Cc1onc(-c2cccc(Cl)c2Cl)c1C(=O)O/N=C(\N)c1ccc([N+](=O)[O-])o1 | 11.8% (inactive) | 69.7% (active) | 67.3% (active) | -4.83% (inactive) |
| O=C(NCCCNc1ccc([N+](=O)[O-])cc1)C(F)(F)F | 9.72% (inactive) | 54.9% (active) | 52.4% (active) | -18.2% (inactive) |
| CCc1cc(=O)oc2cc(C)cc(OCC(=O)NC3CC3)c12 | -0.05% (inactive) | 66.5% (active) | 55.9% (active) | 10.2% (inactive) |
| O=c1c2ccc(Cl)cc2nc(-c2cccc(C(F)(F)F)c2)n1O | 26.8% (inactive) | 42.6% (active) | 35.4% (inactive) | 46.2% (active) |
| O=C(Nc1nc2ccc(F)cc2s1)c1ccc([N+](=O)[O-])o1 | -101% (inactive) | 0.34% (inactive) | 10% (inactive) | -93.2% (inactive) |
| CC(=O)COc1ccc2c(-c3cccc([N+](=O)[O-])c3)cc(=O)oc2c1 | 7.05% (inactive) | 67.2% (active) | 51.8% (active) | 0.45% (inactive) |
| Cc1onc(-c2c(F)cccc2Cl)c1C(=O)c1ccccc1O | 7.24% (inactive) | 51.3% (active) | 49.1% (active) | -0.7% (inactive) |
| COc1ccc(-c2cc(NC=O)c3ncc(-c4ccc(OC)c(OC)c4)n3c2)c(OC)c1 | 65.5% (active) | 53.5% (active) | 62% (active) | 2.18% (inactive) |
| Cc1[nH][nH]c(=O)c1N=Nc1ccc(S(N)(=O)=O)cc1 | 20.7% (inactive) | 52.1% (active) | 51.5% (active) | 6.39% (inactive) |
| CCC(C)NC(=O)c1ccc2c(c1)N(Cc1ccccc1)C(=O)CS2 (stereo not drawn) | 7.12% (inactive) | 49.2% (active) | 51.5% (active) | 3.22% (inactive) |
| O=C1C(=C(I)I)c2ccccc2-c2ccccc21 | 2.21% (inactive) | 10.4% (inactive) | -21.6% (inactive) | -39.2% (inactive) |
| CO/N=C\C(=N\Nc1ccc(OC)cc1)C(=O)c1ccccc1 | -11.7% (inactive) | 49.5% (active) | 36.8% (inactive) | 5.9% (inactive) |
| COc1cc(C(=O)Nc2ccccc2N2CCN(S(C)(=O)=O)CC2)cc(OC)c1OC | 9.79% (inactive) | 44.5% (active) | 34% (inactive) | -2.73% (inactive) |
| COc1ccc(Oc2ccc(NC(=O)c3ccccc3C)cc2)cc1 | 8.67% (inactive) | 38.8% (inactive) | 40.1% (inactive) | -18.1% (inactive) |
| COc1cccc2c1C(=O)c1c(O)c3c(c(O)c1C2=O)C[C@@](O)(C(C)=O)C[C@@H]3O[C@H]1C[C@H](N)[C@H](O)[C@H](C)O1 | 76.5% (active) | 104% (active) | 94.4% (active) | 94% (active) |
| COc1ccc(-c2c(C)cc3oc(=O)cc(-c4ccccc4)c3c2C)cc1 | 10.6% (inactive) | 54.8% (active) | 45.4% (active) | 17.3% (inactive) |
| CC(=O)Nc1ccc(NC(=O)CSc2nnc(-c3cc4ccccc4o3)n2C)cc1 | -0.36% (inactive) | 42.7% (active) | 43.9% (active) | -5.84% (inactive) |
| COC(=O)CC1(C(=O)OC)Oc2ccc(Br)cc2C(=O)N1c1cc(Cl)c(Cl)cc1Cl (stereo not drawn) | 12.1% (inactive) | 58.5% (active) | 48.2% (active) | 20.2% (inactive) |
| CNC(=O)c1cccc(NC(=O)c2cc(-c3ccccc3)nc3c2cnn3C(C)C)c1 | 29.4% (active) | 51.7% (active) | 49.4% (active) | -19.8% (inactive) |
| CCOC(=O)c1cnc(-n2nc(C)cc2C)nc1NC1CCCC1 | 0.01% (inactive) | 56.9% (active) | 52.4% (active) | 9.25% (inactive) |
| Cc1cc(/C=N/n2cnnc2)c(C)n1-c1ccc(OCc2ccc(Cl)cc2)cc1 | -11% (inactive) | 27.8% (inactive) | 48.3% (active) | 31.2% (active) |
| CN1CCN(c2nc(-c3ccccc3O)nc3ccccc23)CC1 | 5.26% (inactive) | 42% (active) | 26.3% (inactive) | 39.5% (active) |
| NC(=S)N/N=C/c1ccc(C(F)(F)F)cc1 | -1.87% (inactive) | 48.1% (active) | 44.6% (active) | 9.68% (inactive) |
| O=[N+]([O-])c1ccc(/C=N/n2c(CO)nc3ccccc32)s1 | 16.3% (inactive) | 62.2% (active) | 59.9% (active) | 2.51% (inactive) |
